High-throughput results deposited in PubChem by several laboratories.
AHR act = activates the human aryl hydrocarbon receptor; AHR-responsive luciferase reporter cells, luminescence; activation, % at 5 µM; 2.5% of 320,000 active; AID 2796; in the data active = activation above about 47%;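 note: 0% = vehicle wells and 100% = reference agonist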
PLC-gamma1 inh = PLC-gamma1 (human) inhibition, primary screen. AID 720700. inhibition, % at 12.2 µM. 0.84% of 370,000 active. P19174. purified PLC-gamma1, fluorogenic substrate, fluorescence; in the data active = inhibition above about 9.5%
HIF activator = HIF pathway transcriptional activation | U2OS HRE-luciferase reporter, luminescence; normalized: DMSO 0%, desferrioxamine 100% | AID 1910 | 0.32% of 300,000 active | activation, % at 7.5 µM (by protocol);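 active = mean activation of at least 10% of the iron chelator positive control signal, with at least half of replicates also reaching 10%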
CR mimetic SO = caloric restriction mimetics inhibiting age-related superoxide in yeast. S. cerevisiae aged cells, superoxide DHE fluorescence; stronger effect = lower value. superoxide response (% of plate mean), % at 10 µM. AID 2690. 0.18% of 330,000 active;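 active = superoxide response under a set limit, about three screen SD below normal, cut at about 65% in these data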;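 note: yeast aged for seven days with compound at 30 °C before DHE staining; 100% = average MFI of all compound-treated wells on the plate with controls excluded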
HGIII-sPLA2 inh = Inhibits HGIII-sPLA2 liposome hydrolysis, primary screen. 0.56% of 370,000 active. Q9NZ20. inhibition, % at 12.2 µM. AID 743126. QFRET BODIPY PC-A2 liposome hydrolysis, fluorescence;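 active = inhibition above mean plus 3 SD of compounds lying within the high and low control bounds, cut at about 19% in these data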;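 note: 0% = median of test compound wells and 100% = no enzyme DMSO wells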
PLC-beta3 inh = blocks human PLC-beta3 enzyme activity; AID 720704; Purified PLC-beta3, fluorogenic substrate, fluorescence; 0.18% of 370,000 active; Q01970; inhibition, % at 12.2 µM; in the data active = inhibition above about 11%;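 note: 0% = median of compound wells on plate and 100% = full blocker control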
AHR act confirm = confirmation of human aryl hydrocarbon receptor activators. activation, % at 9 µM. 87% of 2,300 active. AID 2845. shares compounds with AHR act. human cells, AHR-responsive luciferase reporter, luminescence; in the data active = activation above about 49%;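 note: HepG2 hepatoma cells carrying a DRE-driven firefly luciferase reporter; 0% = vehicle wells and 100% = reference agonist wells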
PXR counter = counter-screen for AHR activators: human PXR activators. shares compounds with AHR act. AID 434939. activation, % at 11.6 µM. 88% of 2,300 active. cell-based PXR reporter, luciferase luminescence; in the data active = activation above about 11%;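 note: human hepatoma DPX-2 cells expressing full-length human PXR; 0% = DMSO and 100% = reference agonist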
The depositor's hits bear a star; · = no result shown. A selection: hits, their analogues and other compounds. The true share with any hit is near 3.9%.

SMILES | AHR act | PLC-gamma1 inh | HIF activator | CR mimetic SO | HGIII-sPLA2 inh | PLC-beta3 inh | AHR act confirm | PXR counter
Brc1ccc(Nc2nc3ccccc3n3nnnc23)cc1 | 94* | · | 0 | 91 | · | · | 108* | 75*
O=C(c1ccccn1)N1N=C2/C(=C/c3ccc(F)cc3)CCCC2C1c1ccc(F)cc1 (stereo not given) | 94* | 1 | 0 | 90 | -6 | 5 | 95* | 49*
CC(=O)N1N=C2/C(=C/c3ccccc3)CCCC2C1c1ccccc1 (stereo not given) | 100* | -25 | 0 | 114 | -8 | -28 | 87* | 101*
COc1ccc(/C=C/c2c(-c3ccc(OC)cc3)sc3ccc(N4CCOCC4)cc23)cc1 | 25 | · | 2 | 126 | · | · | · | ·
O=C(Cc1ccccc1[N+](=O)[O-])NCC(O)c1ccc2c(c1)OCO2 (stereo not given) | · | 0 | · | · | 9 | 0 | · | ·
CC1=CCC2C(=O)N(c3ccc(C)cc3)C(=O)C2C1 (stereo not given) | 0 | -2 | 0 | 88 | 3 | -4 | · | ·
O=[N+]([O-])c1cccc(/C([O-])=C(/C(=S)Nc2ccccc2)[n+]2ccccc2)c1 | 83* | 0 | 1 | 100 | 4 | -3 | 43 | 159*
Cc1n[nH]c(C)c1N=Nc1ccc(Br)cc1 | 132* | 7 | -1 | 107 | -9 | 10 | 123* | 20*
Clc1ccc2nc3c4ccccc4cnn3c2c1 | 105* | -45 | 2 | 104 | -4 | -52 | 90* | 4
COc1cc(/C=N/NC(=O)c2cccc(NC(=O)c3ccccc3)c2)ccc1O | 100* | -25 | -1 | 97 | 3 | -38 | 88* | ·
Brc1cccc(-c2nnc(-c3ccccc3)o2)c1 | 121* | 0 | · | 93 | 3 | 2 | 134* | 28*
COc1ccc2c(c1OC)C(=O)N(c1nccs1)C2 | 82* | -57 | 1 | 113 | 14 | -65 | 148* | 17*
Cc1cccc(C(=O)N[C@H](C(=O)Nc2nnc(C3CC3)s2)C(C)C)c1 | 2 | 0 | -1 | 103 | -16 | 2 | · | ·
CCCN1Cc2cccc(C(=O)NCc3ccc4c(c3)OCO4)c2C1=O | 80* | 2 | -2 | 110 | 0 | 5 | 50* | 141*
CCCc1nn(C)c(C(=O)Nc2cccc3ccccc23)c1Cl | 93* | -5 | 2 | 98 | 2 | -2 | 74* | ·
c1ccc(-c2nc3nc4ccccc4nc3n2Cc2ccco2)cc1 | 99* | -48 | -19 | 98 | -1 | -111 | 71* | 20*
Cc1cc2c(c(=O)o1)[C@@]1(C(=O)N(C)c3c(Br)cccc31)C1=C(CCCC1=O)O2 | · | 1 | · | · | -4 | 4 | · | ·
CC(C)CC(N)c1csc(NC(=O)Nc2ccccc2Cc2ccccc2)n1 (stereo not given) | · | 3 | · | · | 19 | 5 | · | ·
CCC(C)[C@H]1CNC(=O)C(=O)N1CCc1cccc2ccccc12 (stereo not given in full) | · | 3 | · | · | 1 | -1 | · | ·
O=c1cc(-c2ccco2)oc2c1ccc1ccccc12 | 79* | -99 | 0 | 94 | -4 | -116 | 61* | 25*
CCC(C)NC(=O)CCn1c(-c2ccc(F)cc2)cc(C(C)=O)c1C (stereo not given) | 3 | 5 | 0 | 87 | 13 | 1 | · | ·
COc1ccc(NC(=O)c2ccc(Cl)nc2)cc1S(=O)(=O)N1CCOCC1 | 92* | -3 | · | 94 | 12 | -8 | 102* | 21*
CCOc1ccc(NC(=O)c2cc3ccccc3cc2OC)cc1 | 83* | -47 | 5 | 106 | -30 | -79 | 91* | ·
Cc1csc2ncnc(N3CCN(C(=S)Nc4ccc(F)cc4F)CC3)c12 | -6 | 5 | 0 | 98 | -1 | -5 | · | ·
Cc1c(/C=N\NC(=O)C2COc3ccc(C(C)(C)C)cc3O2)c2ccccc2n1C (stereo not given) | 79* | -6 | 0 | 114 | 6 | -5 | 42 | 66*
SMILES | AHR act | PLC-gamma1 inh | HIF activator | CR mimetic SO | HGIII-sPLA2 inh | PLC-beta3 inh | AHR act confirm | PXR counter
Cc1ccccc1/C=C1\Oc2ccccc2C1=O | 99* | -12 | · | 117 | 8 | -19 | 92* | 98*
COC(=O)c1ccc(O)cc1 | · | 0 | -18 | · | 10 | -5 | · | ·
COC(=O)c1cn(CC(=O)Nc2ccc(F)cc2)c2ccccc12 | 3 | 2 | 0 | 113 | -14 | -2 | · | ·
O=C(O)C1Cc2c([nH]c3ccccc23)C(c2ccc3c(c2)OCO3)N1 (stereo not given) | 90* | -36 | 0 | 81 | 7 | -46 | 73* | 12*
Cc1ccc(NC(=O)NCc2nc3ccccc3n2C)cc1 | 5 | 0 | 0 | 97 | -2 | -5 | · | ·
C=CCn1c(Oc2ccc(C=O)cc2OCC)nc2c1c(=O)n(C)c(=O)n2C | 0 | 2 | 0 | 97 | 7 | -3 | · | ·
CN1CCN(CCCNC(=O)c2ccc(CS(=O)(=O)c3ccc(Br)cc3)o2)CC1 | 81* | 1 | 0 | 101 | 16 | -1 | 6 | 12*
Oc1c(-c2cc(-c3ccco3)[nH]n2)ccc2ccccc12 | 116* | -13 | 6 | 98 | -14 | -17 | 149* | 13*
COC(=O)c1ccccc1COc1cccn2c(N(C)C(=O)CCC3CCCC3)c(C)nc12 | · | -2 | · | · | -11 | -1 | · | ·
COc1ccccc1N=CC1=C(O)CC(c2ccccc2)CC1=O (stereo not given) | 100* | -10 | 1 | 96 | -3 | -12 | 94* | 13*
CC(C)C[C@@H](CNCC(=O)[C@H](Cc1ccccc1)NC(=O)c1[nH]cnc1C(=O)N[C@H](CN)CC(C)C)NC(=O)c1nc[nH]c1C(=O)N[C@@H](CC(=O)O)C(=O)O | · | 4 | · | · | -11 | -2 | · | ·
Cc1cccc(NC(=O)CSc2nnc(-c3ccc(S(=O)(=O)N4CCCC4)cc3)o2)c1 | 2 | · | 0 | 80 | · | · | · | ·
CCN(C(=O)[C@@H](C)[C@@H](O)c1ccc(Cl)cc1)c1ccccc1 | · | 8 | · | · | 10 | 2 | · | ·
CN(C)CCCNc1nc(-c2ccc(Cl)cc2)nc2ccccc12 | 114* | -1 | 2 | 111 | -8 | -8 | 77* | 26*
Cc1cc(N/N=C/c2ccccc2O)c2ccccc2n1 | 107* | -44 | 3 | 100 | 3 | -59 | 124* | 13*
O=C1c2cccc3cccc(c23)C(=O)N1CCN1CCN(C(=S)Nc2ccc(Cl)cc2)CC1 | 97* | 2 | 0 | 103 | -1 | 4 | 110* | 65*
CC(C)N(CCCNC(=O)Cn1c(=O)c2cccn2c2ccccc21)Cc1ccccc1 | 2 | -3 | 0 | 129 | 1 | -8 | · | ·
CN(C(=O)CSc1nc2scc(-c3ccccc3)c2c(=O)[nH]1)c1ccccc1 | 15 | -5 | · | 99 | -34 | -13 | · | ·
COc1ccc(-n2c(SCC(=O)N(C)c3ccccc3)nc3c([nH]c4ccccc43)c2=O)cc1OC | 13 | 4 | -1 | 117 | 11 | -1 | · | ·
